Data from PubChem BioAssay (NCATS).
Inconclusive results are not listed. Values without a mark were called inactive. The call rests on the fitted dose curve; in most records, active means well fitted inhibition curve with a large enough effect; inconclusive means small, poorly fitted or top-dose-only effect; inactive means flat fitted curve, though single readings scatter. Where a SMILES comes first, the peptide text is derived from it. Bridges are numbered along the chain shown (N, C = ends). [ ]: non-standard residue; d: D form. The star is where a group is joined. X2 = CC[C@H](C)CCCCC(=O)*; Dab = NCC[C@H](N)C(=O)O

tested on: KB-3-1; experiment: Cytotoxic Profiling of Annotated Libraries Using Quantitative High-Throughput Screening (AID 1296008); conditions: Five cell lines viability, CellTiter-Glo ATP luminescence, 48-72 h; max response: hits give low values; further: nearly all actives have a fitted effect of over 60% in size
Summary of the method: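 Cells exposed to compounds for 48 or 72 hr at 37 degrees Celsius. Viability read as ATP-coupled luminescence with CellTiter-Glo after 10 min at room temperature.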
On the % scale 0 is the no-effect control and ±100 the full control effect.

Point of comparison: `O=C(O)c1cc(N=Nc2ccc(O)c(C(=O)O)c2)ccc1O`, max response -1.02%. Against it:
- FC(F)OC(Cl)C(F)(F)F (configuration not stated) — higher, 0.674%
- CC[C@H](C)CCCCC(=O)N[C@@H](CCN)C(=O)N[C@H](C(=O)N[C@@H](CCN)C(=O)N[C@H]1CCNC(=O)[C@@H]([C@H](C)O)NC(=O)[C@H](CCN)NC(=O)[C@H](CCN)NC(=O)[C@H](CC(C)C)NC(=O)[C@@H](CC(C)C)NC(=O)[C@H](CCN)NC1=O)[C@@H](C)O (X2-[Dab]T[Dab][Dab][Dab][dL]L[Dab][Dab][dT]; lactam 4-C) — lower, -9.96%
- CC1CC(O)CC(C)(C)C1 (configuration not stated) — higher, 4.01%
- CC(C)(C)NC[C@H](O)COc1ccccc1C1CCCC1 — higher, 1.39%
- O=C1[O][Bi][O]c2ccccc21 — lower, -7.6%
- CC1=C(/C=C/C(C)=C/C=C/C(C)=C/C(=O)Oc2c(C)c(C)c3c(c2C)CC[C@@](C)(CCC[C@H](C)CCC[C@H](C)CCCC(C)C)O3)C(C)(C)CCC1 — lower, -1.1%
- FC(F)(F)C(F)(F)C(F)(F)C(F)(F)C(F)(F)C(F)(F)F — higher, 6.4%
- OCC1(CO)COC(C(Cl)(Cl)Cl)OC1 — higher, 16.6%
- CC(=O)[C@@]1(O)CC[C@H]2[C@@H]3C=C(Cl)C4=CC(=O)[C@@H]5C[C@@H]5[C@]4(C)[C@H]3CC[C@@]21C — higher, 1.37%
- CCOC(=O)[C@@H](N)CS — lower, -7.89%
- C[Se]CC[C@H](N)C(=O)O — higher, 0.415%
- C[C@]12CCC(=O)C[C@@H]1CC[C@@H]1[C@@H]2CC[C@]2(C)C=CC[C@@H]12 — lower, -14.2%
- OC[C@H]1OC([S-])[C@H](O)[C@@H](O)[C@@H]1O.[Au+] (some centres not stated) — higher, 5.78%
- CCOC(=O)[C@H](CS)NCCN[C@@H](CS)C(=O)OCC — higher, 6.15%
- Cc1ncc(C[n+]2csc(CCOP(=O)(O)OP(=O)(O)O)c2C)c(N)n1 — lower, -1.51%
- CO/N=C(\C(=O)N[C@@H]1C(=O)N2C(C(=O)O)=CCS[C@H]12)c1csc(N)n1 — higher, 1.16%
- Cc1ncc(COP(=O)(O)O)c(CN)c1O — lower, -6.16%
- CCc1cn([C@H]2C[C@H](O)[C@@H](CO)O2)c(=O)[nH]c1=O — higher, 5.47%
- OCCOCCOCCO — lower, -12.6%
- Cc1ccc(S(=O)(=O)NCl)cc1 — higher, 2.64%
- CC(=O)c1ccc2c(c1)N(CCCN1CCN(CCO)CC1)c1ccccc1S2 — higher, 1.1%
- Nc1ncnc2c1ncn2CCOCP(=O)(O)O — lower, -6.33%
- Cc1nc(NS(=O)(=O)c2ccc(N)cc2)nc(C)c1Br — higher, 9.38%
- CCN(CC)C(=O)[C@]1(c2ccccc2)C[C@@H]1CN — higher, 6.62%
- Oc1cc(O)cc(O)c1 — higher, 3%
- O=C(O)Cc1nn(Cc2ccc(Br)cc2F)c(=O)c2ccccc12 — higher, 1.97%
- O=C(O)CN(CC(=O)O)CC1=CC2C(=CC1=O)Oc1cc(O)c(CN(CC(=O)O)CC(=O)O)cc1C21OC(=O)c2ccccc21 (configuration not stated) — lower, -3.16%
- C[C@H](NCCc1ccc(O)cc1)[C@H](O)c1ccc(O)cc1 — lower, -13.6%
- CC(=O)N=c1sc(S(N)(=O)=O)nn1C — higher, 21.5%
- O=C[C@H](O)[C@@H](O)[C@@H](O)[C@H](O)CO — lower, -13.6%
- C/C=C/C=C/C(=O)O — higher, 5.4%
- CCCCCCCCCCCCCCCC(=O)OC[C@@H](O)[C@H]1OC[C@H](O)[C@H]1O — lower, -3.59%
- CCCCC[C@H](O)/C=C/[C@@H]1[C@H]2C/C(=C/CCCC(=O)O)O[C@H]2C[C@H]1O — higher, 11.9%
- COC(=O)[C@@H](N)CS — lower, -3.99%
- O=C1c2ccccc2C(=O)C1c1ccc(Cl)cc1 — lower, -7.12%
- CC1C(=O)CC2C3(C)CCC2(C(C)C(=O)O)C(=O)C13 (configuration not stated) — higher, 5.4%
